# TRHR PAM = allosteric enhancers of human TRH receptor; enhancement, % at 2 µM; 360,000 compounds, 0.66% hits; P34981; TRHR cells, fluo-8 calcium fluorescence, EC20 TRH enhancement; in the data active = enhancement above about 30%; also: 0% is about no effect
#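 TRHR-expressing cells loaded with fluo-8 calcium dye were read kinetically (ex 480/em 530) during compound addition, then stimulated with an EC20 of TRH (10 nM final). Enhancement of the Gq-mediated intracellular calcium response was scored.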
# D1 antag = blocks dopamine activation of the human D1 receptor; HEK293 TREx D1 cells, calcium flux, dopamine EC80; stronger effect = lower value; activity change, negative = inhibition, % at 10 µM; 360,000 compounds, 3.2% hits; in the data active = activity change below about -30%; also: % is scaled to controls: 0 for no effect and ±100 for the full control effect
# Target sequence (P21728 whole entry, looked up): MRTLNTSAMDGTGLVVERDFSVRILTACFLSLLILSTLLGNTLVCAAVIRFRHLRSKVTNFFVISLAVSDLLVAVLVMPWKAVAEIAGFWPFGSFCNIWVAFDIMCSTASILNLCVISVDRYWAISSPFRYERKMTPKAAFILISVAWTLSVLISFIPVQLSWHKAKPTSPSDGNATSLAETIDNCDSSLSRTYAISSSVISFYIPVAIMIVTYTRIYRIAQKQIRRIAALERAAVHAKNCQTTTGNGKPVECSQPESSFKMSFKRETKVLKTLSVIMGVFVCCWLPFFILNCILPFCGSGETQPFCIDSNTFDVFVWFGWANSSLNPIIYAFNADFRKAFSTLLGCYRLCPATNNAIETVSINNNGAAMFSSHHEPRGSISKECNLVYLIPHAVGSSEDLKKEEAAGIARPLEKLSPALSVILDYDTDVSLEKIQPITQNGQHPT
#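 Kinetic fluorescence of a calcium dye serves as the read-out. D1-expressing Hek293 Trex cells, induced overnight at 30 C, are exposed to compound for 180 s before an EC80 dopamine addition, then read 180 s further.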
# D1 ag = agonists of human D1 dopamine receptor | HEK293 T-REx D1 cells, calcium flux, agonist mode | activation, % at 2 µM | 360,000 compounds, 1% hits; also: 0% is about no effect
#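 Tetracycline-induced HEK293 TREx D1 cells, force-coupled to calcium signalling, were dye-loaded with a no-wash calcium kit. Compound was pin-added after a 10 s baseline. Fluorescence was read kinetically at 1 cycle/s for 180 s, with calcium rises flagged as agonism.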
# TRHR ag = activates the human TRH receptor. TRHR cells, calcium flux fluo-8, FDSS agonist mode. P34981. activation, % at 2 µM. 360,000 compounds, 0.18% hits; also: 0% is about no effect
#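 TRHR-expressing cells loaded with fluo-8 calcium dye; 23 nL library compound pin-transferred, kinetic FDSS fluorescence (Ex 480/Em 530) recorded about 180 s for agonist-induced calcium release, before a 10 nM TRH EC20 addition for potentiator mode.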
# D1 potentiator = potentiators of human D1 dopamine receptor | P21728 | HEK293 TREx D1 cells, calcium flux, dopamine EC20 potentiation | potentiation, % at 10 µM | 360,000 compounds, 0.036% hits | AID 504651; in the data active = potentiation above about 30%; also: 0% is about no effect
# * marks the source's active call; other numbers are inactive results; . = no result given. Most compounds without a hit are left out; they make up all but 4.7% or so of the library. Rule as the data show it, unless noted: active = activation above about 30%; inactive = the rest.
SMILES,TRHR PAM,D1 antag,D1 ag,TRHR ag,D1 potentiator
Cc1c(NC(=O)c2ccccc2F)cccc1-c1nc2cccnc2s1,11,-80*,-1,-1,-2
CC(=O)N1CCCc2cc(S(=O)(=O)N3CCC(C(=O)NCc4ccc(N(C)C)cc4)CC3)ccc21,39*,15,-1,0,-5
O=C(NCC(c1ccccc1)c1ccccc1)c1nn(-c2ccccc2F)nc1CO,-1,3,7,0,4
Cc1ccc(/C=C/C(=O)Nc2cc(S(=O)(=O)N3CCOCC3)ccc2N2CCOCC2)cc1,1,5,8,0,.
Cc1ccc(Nc2c(-c3cccnc3)nc3ccc(Cl)cn23)cc1,6,-7,1,-1,1
CCn1cc(C(=O)N2CCN(c3ccccc3OC)CC2)c(=O)c2cc(S(=O)(=O)N3CCCCC3)ccc21,8,-6,3,-1,1
CN1CCCN(C(=O)CSc2ccccc2)CC1,31*,30,-2,0,-5
Cc1ncc(CN2CCN(Cc3ccccc3)C(CCO)C2)s1 (centres undefined),22,-6,0,-1,5
CCN(C(=O)COC(=O)c1c(C)noc1C)C1CCS(=O)(=O)C1 (centres undefined),-1,-9,3,1,4
O=C(c1cccc(N2CCCC2=O)c1)N1CCN(c2ccccc2)CC1,-1,-31*,1,1,-3
COc1cc(NC(=O)CCCOc2cc(=O)n(C)c3ccccc23)cc(OC)c1OC,14,3,3,1,-2
CCOC(=O)c1c(S(=O)(=O)N2CCC(C(=O)N3CCN(c4cc(C)ccc4C)CC3)CC2)c(C)n(C)c1C,1,-92*,0,-1,-2
O=C(COC(=O)/C=C/c1cccs1)Nc1ccc2ccccc2c1,3,-35*,1,1,-3
Cc1ccc(CNC(=O)CCC(=O)N2CC(C)Oc3ccc(Cl)cc32)cc1 (centres undefined),-5,5,1,-1,-5
O=C(CCCC(=O)N(CC(=O)NC1CCCCC1)c1ccccc1F)Nc1ccccn1,-8,5,3,0,-8
CCOc1ccc(CN2C(=O)CCC2(C)C(=O)NCc2cccnc2)cc1 (centres undefined),-1,-30*,3,0,-8
COC(=O)c1c(NC(=O)COc2ccc(Cl)cc2C)sc2c1CCCCC2,2,-11,0,0,1
CCn1c(O)c(/C=C2\C=Nc3ccccc32)sc1=O,-5,-1,0,1,-6
Cc1nc2c(Cl)cccc2c2c1CC(CBr)O2 (centres undefined),-6,-31*,1,-1,-2
Cc1cccc(-n2ncc3c(NC4CCCCC4)ncnc32)c1,10,6,2,2,-7
NC(=O)C1CC(=O)N(c2ccc(OCc3ccc(Cl)cc3)cc2)C1 (centres undefined),-2,-39*,18,1,-6
CC(C)(C)CC(=O)Nc1nnc(SCC(=O)Nc2ccccc2F)s1,-3,-40*,1,-1,-7
COc1ccc(NC(=O)N2CCN(c3cc(-c4noc(C)n4)ccc3C)CC2)c(OC)c1,-6,-14,2,-1,-3
CCCCNC(=S)Nc1ccc(SC(F)F)cc1,-10,-42*,17,0,-8
Cc1cccc(NC(=O)c2nc[nH]c2C(=O)N[C@@H](C)C(=O)OCc2ccccc2)c1,-10,-33*,2,0,-4
SMILES,TRHR PAM,D1 antag,D1 ag,TRHR ag,D1 potentiator
Cc1cccc(OCC(=O)N(Cc2cccc(Cl)c2)Cc2ccco2)c1C,-8,-17,31*,4,-1
O=c1[nH]c2ccccc2nc1/C=C(\O)c1cccs1,6,-6,279*,115*,5
Cc1ccc(S(=O)(=O)Nc2cccc(-c3ccc(N4CCCCC4)nn3)c2)s1,-2,-80*,1,-1,-2
O=C(Nc1ccon1)c1cc(-c2ccccc2)nc2ccccc12,-6,-32*,0,1,-7
CCn1c(CSc2nc(C)cc(C)n2)nnc1SCC(=O)Nc1nc(-c2ccccc2)cs1,-2,4,37*,3,0
CC(C)(C)OC(=O)NCC(=O)NNC(=O)c1nc2ccccc2[nH]1,2,2,0,1,-4

# Bioassay records: PubChem, National Center for Advancing Translational Sciences (NCATS)
